In the supplement of paper PMC8728848:
This excerpt belongs to a sample that is enriched for the strongest signals.

Legend:
Test in all cases: glycan array binding signal (z-score within array); higher = stronger binding
Settings in all cases: glycan notation: IUPAC condensed, linker removed
Fuc(a1-2)Gal = target: Fuc(a1-2)Gal
In short: (§1)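 The binding signal is a Z-score computed within each array. Data were drawn from 3228 arrays in the Consortium for Functional Glycomics database, restricted to those with a known protein sequence. Scores were averaged over arrays of the same protein sequence at different concentrations or buffers, and over linkers, and negative values can be taken as non-binding.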

[1] = target: Fuc(a1-2)Gal(b1-4)Fuc(a1-3)]GlcNAc(b1-2)Man(a1-3)[Fuc(a1-2)Gal(b1-4)[Fuc(a1-3)]GlcNAc(b1-2)Man(a1-6)]Man(b1-4)GlcNAc(b1-4)GlcNAc
In short: as §1

[2] = target: Fuc(a1-2)Gal(b1-4)[Fuc(a1-3)]GlcNAc
In short: as §1

[3] = target: Fuc(a1-2)[Gal(a1-3)]Gal(b1-3)GalNAc
In short: as §1

[4] = target: Fuc(a1-2)[Gal(a1-3)]Gal(b1-3)GlcNAc(b1-2)Man(a1-3)[Fuc(a1-2)[Gal(a1-3)]Gal(b1-3)GlcNAc(b1-2)Man(a1-6)]Man(b1-4)GlcNAc(b1-4)GlcNAc
In short: as §1

[5] = target: Fuc(a1-2)[Gal(a1-3)]Gal(b1-4)[Fuc(a1-3)]Glc
In short: as §1

[6] = target: Fuc(a1-2)[GalNAc(a1-3)]Gal(b1-3)GalNAc(b1-3)Gal(a1-4)Gal(b1-4)Glc
In short: as §1

[7] = target: Fuc(a1-2)[GalNAc(a1-3)]Gal(b1-4)Glc
In short: as §1

[8] = target: Fuc(a1-2)[GalNAc(b1-3)]Gal
In short: as §1

[9] = target: Fuc(a1-3)[Gal(b1-4)]GlcNAc(b1-2)Man(a1-3)[Fuc(a1-3)[Gal(b1-4)]GlcNAc(b1-2)Man(a1-6)]Man(b1-4)GlcNAc(b1-4)[Fuc(a1-6)]GlcNAc
In short: as §1

[10] = target: Fuc(a1-3)[GalNAc(b1-4)]GlcNAc
In short: as §1

[11] = target: Gal(a1-3)Gal(b1-3)GlcNAc(b1-6)GalNAc
In short: as §1

[12] = target: Gal(a1-3)Gal(b1-4)GlcNAc(b1-2)Man(a1-3)[Gal(a1-3)Gal(b1-4)GlcNAc(b1-2)Man(a1-6)]Man(b1-4)GlcNAc(b1-4)GlcNAc
In short: as §1

[13] = target: Gal(b1-4)GlcNAc(a1-6)Gal(b1-4)GlcNAc
In short: as §1

[14] = target: Gal(b1-4)GlcNAc(b1-2)Man(a1-3)[Gal(b1-4)GlcNAc(b1-2)Man(a1-6)]Man(b1-4)GlcNAc(b1-4)GlcNAc
In short: as §1

[15] = target: Gal(b1-4)GlcNAc(b1-2)[Gal(b1-4)GlcNAc(b1-4)]Man(a1-3)[GlcNAc(b1-4)][Gal(b1-4)GlcNAc(b1-2)[Gal(b1-4)GlcNAc(b1-6)]Man(a1-6)]Man(b1-4)GlcNAc(b1-4)GlcNAc
In short: as §1

[16] = target: Gal(b1-4)GlcNAc(b1-2)[Gal(b1-4)GlcNAc(b1-6)]Man(a1-6)[Gal(b1-4)GlcNAc(b1-2)Man(a1-3)]Man(b1-4)GlcNAc(b1-4)GlcNAc
In short: as §1

[17] = target: Gal(b1-4)GlcNAc(b1-3)Gal(b1-4)GlcNAc(b1-2)Man(a1-3)[Gal(b1-4)GlcNAc(b1-3)Gal(b1-4)GlcNAc(b1-2)Man(a1-6)]Man(b1-4)GlcNAc(b1-4)[Fuc(a1-6)]GlcNAc
In short: as §1

[18] = target: Gal(b1-4)GlcNAc(b1-3)Gal(b1-4)GlcNAc(b1-2)[Gal(b1-4)GlcNAc(b1-3)Gal(b1-4)GlcNAc(b1-6)]Man(a1-6)[Gal(b1-4)GlcNAc(b1-3)Gal(b1-4)GlcNAc(b1-2)Man(a1-3)]Man(b1-4)GlcNAc(b1-4)GlcNAc
In short: as §1

[19] = target: Gal(b1-4)GlcNAc(b1-3)Gal(b1-4)GlcNAc(b1-3)Gal(b1-4)GlcNAc(b1-3)Gal(b1-4)GlcNAc(b1-2)Man(a1-3)[Gal(b1-4)GlcNAc(b1-3)Gal(b1-4)GlcNAc(b1-3)Gal(b1-4)GlcNAc(b1-3)Gal(b1-4)GlcNAc(b1-2)Man(a1-6)]Man(b1-4)GlcNAc(b1-4)[Fuc(a1-6)]GlcNAc
In short: as §1

[20] = target: Gal(b1-4)GlcNAc(b1-3)Gal(b1-4)GlcNAc(b1-3)Gal(b1-4)GlcNAc(b1-3)Gal(b1-4)GlcNAc(b1-2)[Gal(b1-4)GlcNAc(b1-3)Gal(b1-4)GlcNAc(b1-3)Gal(b1-4)GlcNAc(b1-3)Gal(b1-4)GlcNAc(b1-6)]Man(a1-6)[Gal(b1-4)GlcNAc(b1-3)Gal(b1-4)GlcNAc(b1-3)Gal(b1-4)GlcNAc(b1-3)Gal(b1-4)GlcNAc(b1-2)Man(a1-3)]Man(b1-4)GlcNAc(b1-4)[Fuc(a1-6)]GlcNAc
In short: as §1

[21] = target: Gal(b1-4)GlcNAc(b1-3)Gal(b1-4)GlcNAc(b1-3)Gal(b1-4)GlcNAc(b1-3)Gal(b1-4)GlcNAc(b1-3)Gal(b1-4)GlcNAc(b1-3)Gal(b1-4)GlcNAc(b1-2)Man(a1-3)[Gal(b1-4)GlcNAc(b1-3)Gal(b1-4)GlcNAc(b1-3)Gal(b1-4)GlcNAc(b1-3)Gal(b1-4)GlcNAc(b1-3)Gal(b1-4)GlcNAc(b1-3)Gal(b1-4)GlcNAc(b1-2)Man(a1-6)]Man(b1-4)GlcNAc(b1-4)GlcNAc
In short: as §1

[22] = target: Gal3S(b1-4)[Fuc(a1-3)]GlcNAc6S
In short: as §1

[23] = target: GalNAc(b1-4)GlcNAc(b1-3)GalNAc(b1-4)GlcNAc
In short: as §1

GalNAc4S6S(b1-4)GlcNAc = target: GalNAc4S6S(b1-4)GlcNAc
In short: as §1

GlcA(b1-3)Gal = target: GlcA(b1-3)Gal
In short: as §1

[24] = target: GlcNAc(b1-2)[GlcNAc(b1-4)]Man(a1-3)[GlcNAc(b1-2)Man(a1-6)]Man(b1-4)GlcNAc(b1-4)GlcNAc
In short: as §1

GlcNAc(b1-3)Gal(b1-4)Glc = target: GlcNAc(b1-3)Gal(b1-4)Glc
In short: as §1

[25] = target: GlcNAc(b1-3)Gal(b1-4)GlcNAc(b1-3)Gal(b1-4)GlcNAc(b1-2)Man(a1-3)[GlcNAc(b1-3)Gal(b1-4)GlcNAc(b1-3)Gal(b1-4)GlcNAc(b1-2)Man(a1-6)]Man(b1-4)GlcNAc(b1-4)GlcNAc
In short: as §1

MurNAc(b1-4)GlcNAc = target: MurNAc(b1-4)GlcNAc
In short: as §1

Neu5Ac(a2-3)Gal = target: Neu5Ac(a2-3)Gal
In short: as §1

[26] = target: Neu5Ac(a2-3)Gal(b1-3)GalNAc(b1-4)[Neu5Ac(a2-8)Neu5Ac(a2-3)]Gal(b1-4)Glc
In short: as §1

[27] = target: Neu5Ac(a2-3)Gal(b1-3)GlcNAc(b1-2)Man
In short: as §1

[28] = target: Neu5Ac(a2-3)Gal(b1-4)GlcNAc(b1-2)Man(a1-3)[GlcNAc(b1-4)][Neu5Ac(a2-3)Gal(b1-4)GlcNAc(b1-2)Man(a1-6)]Man(b1-4)GlcNAc(b1-4)GlcNAc
In short: as §1

[29] = target: Neu5Ac(a2-3)Gal(b1-4)GlcNAc(b1-3)Gal(b1-4)GlcNAc
In short: as §1

[30] = target: Neu5Ac(a2-3)Gal(b1-4)GlcNAc(b1-3)Gal(b1-4)[Fuc(a1-3)]GlcNAc
In short: as §1

[31] = target: Neu5Ac(a2-3)Gal(b1-4)GlcNAc(b1-6)[Neu5Ac(a2-3)Gal(b1-3)]GalNAc
In short: as §1

[32] = target: Neu5Ac(a2-3)Gal(b1-4)GlcNAc6S
In short: as §1

[33] = target: Neu5Ac(a2-3)Gal(b1-4)[Fuc(a1-3)]GlcNAc(b1-6)[Gal(b1-3)]GalNAc
In short: as §1

[34] = target: Neu5Ac(a2-6)GalNAc(b1-4)GlcNAc
In short: as §1

[35] = target: Neu5Ac(a2-6)GlcNAc(b1-4)GlcNAc
In short: as §1

[36] = target: Neu5Ac(a2-8)Neu5Ac(a2-8)Neu5Ac
In short: as §1

[37] = target: Neu5Gc(a2-3)Gal(b1-4)[Fuc(a1-3)]GlcNAc
In short: as §1

B1: HA-11100 (Pseudomonas aeruginosa), Q02G51_PSEAB (protein)
chain: QFNPNEIKISQQGKTTLIDQSTQRAIINWKGFDVSADEAVRFNQPGVTSSTLNRVTAGQESVIAGRISAPGQVIIYNSNGVVFSGSAKVDVGSLITTTANISDEHFRQGKLIFDQPGNPDARIVNDGSISVAEKGLAAFVAPSVANNGVINARLGTVAMAAGNAATIDLYG
- glycan array binding signal (z-score) (Fuc(a1-2)Gal): -0.09
- glycan array binding signal (z-score) [1]: 3.58
- glycan array binding signal (z-score) [2]: -0.134
- glycan array binding signal (z-score) [3]: -0.312
- glycan array binding signal (z-score) [4]: 7.81
- glycan array binding signal (z-score) [5]: 0.052
- glycan array binding signal (z-score) [6]: 0.044
- glycan array binding signal (z-score) [7]: -0.174
- glycan array binding signal (z-score) [8]: -0.384
- glycan array binding signal (z-score) [9]: 3.33
- glycan array binding signal (z-score) [10]: -0.403
- glycan array binding signal (z-score) [11]: -0.463
- glycan array binding signal (z-score) [12]: 3.53
- glycan array binding signal (z-score) [13]: -0.29
- glycan array binding signal (z-score) [14]: -0.512
- glycan array binding signal (z-score) [15]: 3.28
- glycan array binding signal (z-score) [16]: 7.59
- glycan array binding signal (z-score) [17]: 10.5
- glycan array binding signal (z-score) [18]: 5.77
- glycan array binding signal (z-score) [19]: 2.99
- glycan array binding signal (z-score) [20]: 3.24
- glycan array binding signal (z-score) [21]: 1.87
- glycan array binding signal (z-score) [22]: -0.451
- glycan array binding signal (z-score) [23]: 0.008
- glycan array binding signal (z-score) (GalNAc4S6S(b1-4)GlcNAc): -0.38
- glycan array binding signal (z-score) (GlcA(b1-3)Gal): -0.243
- glycan array binding signal (z-score) [24]: -0.37
- glycan array binding signal (z-score) (GlcNAc(b1-3)Gal(b1-4)Glc): -0.359
- glycan array binding signal (z-score) [25]: 3.34
- glycan array binding signal (z-score) (MurNAc(b1-4)GlcNAc): 0.053
- glycan array binding signal (z-score) (Neu5Ac(a2-3)Gal): -0.148
- glycan array binding signal (z-score) [26]: -0.214
- glycan array binding signal (z-score) [27]: -0.402
- glycan array binding signal (z-score) [28]: -0.268
- glycan array binding signal (z-score) [29]: -0.347
- glycan array binding signal (z-score) [30]: -0.737
- glycan array binding signal (z-score) [31]: -0.222
- glycan array binding signal (z-score) [32]: -0.016
- glycan array binding signal (z-score) [33]: 4.78
- glycan array binding signal (z-score) [34]: -0.851
- glycan array binding signal (z-score) [35]: -0.421
- glycan array binding signal (z-score) [36]: -0.333
- glycan array binding signal (z-score) [37]: -0.065
